Records with an inconclusive call do not appear. Unmarked numbers belong to inactive results. The source made the active and inactive calls. Calls come from the whole dose curve; as a rule, active = well fitted curve in the direction sought with a large enough effect; inconclusive = small, poorly fitted or top-dose-only effect, or another doubt; inactive = no such curve, though single readings can be large or run the other way.
Target: Holo-[acyl-carrier-protein] synthase (Bacillus subtilis (strain 168)) (UniProt P96618)
Experiment: qHTS Assay for Inhibitors of Bacillus subtilis AcpS phosphopantetheinyl transferase (PPTase): SAR
Conditions: purified B. subtilis AcpS enzyme; Potency: PPTase activity; series mostly up to 57.1 µM; activity change, negative = inhibition: at the top concentration
Description: The covalent attachment of a phosphopantetheinyl (4'-PP) arm to a variety of synthases and other proteins is a key posttranslational protein modification. The 4'-PP is installed on the proteins post-translationally from coenzyme A (CoA) on a conserved serine residue by action of phosphopantetheinyl transferase (PPTase) enzymes. Phosphopantetheinylation is essential for synthase activity, and removal of the PPTase gene precludes natural product synthesis in microorganisms, or in the case of fatty acid biosynthesis, renders the organism unviable. PPTase enzymes belong to a distinct structural superfamily. Within bacteria, these enzymes are grouped into two classes based upon primary structure, the AcpS-Type and Sfp-Type PPTases.
Sfp-type PPTases, corresponding to an activator of surfactin production in Bacillus subtilis, are responsible for modifying type I polyketide and nonribosomal peptide synthases of prokaryotes. Sfp-type PPTases are responsible for the activation of a variety of pathogen-associated virulence factors. Among these compounds are toxins such as mycolactone from Mycobacterium ulcerans, siderophores such as vibriobactin from Vibrio cholerae or mycobactin from Mycobacterium tuberculosis, as well as the mycolic acids which form the waxy cell wall of Mycobacteria. The biosyntheses of these natural products are considered attractive targets for drug design.
In search of small molecule Sfp-PPTase inhibitors, a fluorescence quenching assay was developed for detection of Bacillus subtilis Sfp-PPTase enzymatic activity in a miniaturized high-throughput format. The consensus ybbr acceptor peptide […] was N-terminally labeled with Black Hole Quencher-2 (BHQ-2) and used in combination with rhodamine-labeled coenzyme A as a co-substrate.
This project seeks to identify Sfp-PPTase inhibitors. This assay sought to determine the activity of these compounds with holo-acyl carrier protein synthase (AcpS) from E. coli, the canonical representative of the AcpS-PPTase subgrouping (vide supra). The evaluation utilized the qHTS assay format, with the only change being direct substitution of the enzyme.
NIH Chemical Genomics Center [NCGC]
NIH Molecular Libraries Probe Centers Network [MLPCN]
Assay Submitter (PI): Michale Burkart, University of California, San Diego
The assay was performed in a buffer consisting of 50mM HEPES-Na pH 7.6, 10mM MgCl2, 0.01% Nonidet P-40, and 0.01% BSA. Reagents (3 uL) were dispensed into a 1536-well black solid bottom plate (100 nM AcpS PPTase incolumns 1, 2, 5 through 48; buffer sans enzyme in columns 3 &4). DMSO solution of test articles (23 nL) were transferred via Kalypsys pintool equipped with 1,536-pin array. Following a room temperature incubation (15 min), enzyme reactions were initiated by the addition of substrate (1 uL , final concentration in the plte for rhodamine-CoA and BHQ-2-YbbR 5 uM and 12.5 uM, respectively). The plate was then centrifuged (15 s, 1000 rpm), and the fluorescence intensity recorded on a ViewLux High-throughput CCD imager (Perkin-Elmer, 525 nm excitation and 598 nm emission). The plate was then incubated at room temperature (30 min), after which a second read on the ViewLux was recorded. The fluorescence intensity difference over the 30-minute period was used to calculate the respective reaction rate for each well.

Row | Compound | activity change, negative = inhibition [%] | Potency
1 | CSC(Cc1ccc(Cl)cc1)C(=O)Nc1ccc(Cl)cc1C(=O)O (configuration not stated) | 1.84 | –
2 | Cc1ccnc(NC(=S)Nc2cccc(C(F)(F)F)c2)c1 | -5.9 | –
3 | CC(Cc1ccccc1)C(=O)Nc1ccc(Cl)cc1C(=O)O (configuration not stated) | -11.5 | –
4 | Cc1cc(C)nc(NC(=S)N2CCN(c3ncccc3C#N)CC2)c1 | -7.03 | –
5 | Cc1ccnc(NC(=S)N[C@@H]2CCN(c3cccc(C(F)(F)F)c3)C2)c1 | -1.64 | –
6 | COc1cccc(NC(=S)N2CCN(c3cc(Cl)cc(Cl)c3)CC2)n1 | 8.03 | –
7 | Cc1cc(C)nc(NC(=S)N2CCN(c3ccc([N+](=O)[O-])cc3Cl)CC2)c1 | – | 6.46 µM (active)
8 | Cc1ccnc(N=C(N)N2CCN(c3cccc(C(F)(F)F)c3)CC2)c1 | 15.1 | –
9 | Cc1ccnc(NC(=S)N2CCN(c3cc(C(F)(F)F)cc(C(F)(F)F)c3)CC2)c1 | – | 4.57 µM (active)
10 | Cc1nc(CN(C)c2ncnc3ccc(-c4ccc5[nH]ncc5c4)cc23)cs1 | 55.2 | –
11 | Cc1ccnc(NC(=S)N2CCCc3ccc(C(F)(F)F)cc32)c1 | 1.85 | –
12 | FC(F)(F)c1cc(N2CCN(C(=S)Nc3cc(Cl)ccn3)CC2)cc(C(F)(F)F)c1 | 10.1 | –
